Counter-ions that a name gives are not always drawn.
Experiments:
[1] = system: Saccharomyces cerevisiae BY4741 SeMeCo community; assay: z-score of prototroph abundance vs DMSO median; higher = larger share of this subpopulation than in DMSO controls; conditions: 10 µM; 24 h; SM minimal medium; subpopulation (auxotrophy): Prototroph
How it was run: (§1)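 Four plasmids, each restoring a single auxotrophy and encoding a distinct fluorescent protein, were carried by a Saccharomyces cerevisiae BY4741 community. After overnight growth to OD600 1.0 and dilution to 0.3, 70 µl per well was grown for 24 h in minimal SM medium on 384-well plates acoustically predosed with library drugs at 10 µM final. Following paraformaldehyde fixation, automated confocal microscopy was used, with single-auxotroph fluorescent strains defining thresholds and autofluorescence correction. Subpopulation abundance was then scored as a z-score against the vehicle-well median.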

[2] = system: Saccharomyces cerevisiae BY4741 SeMeCo community; assay: z-score of subpopulation abundance vs DMSO median, subpopulation auxotrophic for M; higher = larger share of this subpopulation than in DMSO controls; conditions: 10 µM; 24 h; SM minimal medium; subpopulation (auxotrophy): M
How it was run: as §1

[3] = system: Saccharomyces cerevisiae BY4741 SeMeCo community; assay: z-score of subpopulation abundance vs DMSO median, subpopulation auxotrophic for L; higher = larger share of this subpopulation than in DMSO controls; conditions: 10 µM; 24 h; SM minimal medium; subpopulation (auxotrophy): L
How it was run: as §1

[4] = system: Saccharomyces cerevisiae BY4741 SeMeCo community; assay: z-score of subpopulation abundance vs DMSO median, subpopulation auxotrophic for U; higher = larger share of this subpopulation than in DMSO controls; conditions: 10 µM; 24 h; SM minimal medium; subpopulation (auxotrophy): U
How it was run: as §1

[5] = system: Saccharomyces cerevisiae BY4741 SeMeCo community; assay: z-score of subpopulation abundance vs DMSO median, subpopulation auxotrophic for H; higher = larger share of this subpopulation than in DMSO controls; conditions: 10 µM; 24 h; SM minimal medium; subpopulation (auxotrophy): H
How it was run: as §1

[6] = system: Saccharomyces cerevisiae BY4741 SeMeCo community; assay: z-score of subpopulation abundance vs DMSO median, subpopulation auxotrophic for LU; higher = larger share of this subpopulation than in DMSO controls; conditions: 10 µM; 24 h; SM minimal medium; subpopulation (auxotrophy): LU
How it was run: as §1

[7] = system: Saccharomyces cerevisiae BY4741 SeMeCo community; assay: z-score of subpopulation abundance vs DMSO median, subpopulation auxotrophic for LM; higher = larger share of this subpopulation than in DMSO controls; conditions: 10 µM; 24 h; SM minimal medium; subpopulation (auxotrophy): LM
How it was run: as §1

[8] = system: Saccharomyces cerevisiae BY4741 SeMeCo community; assay: z-score of subpopulation abundance vs DMSO median, subpopulation auxotrophic for HM; higher = larger share of this subpopulation than in DMSO controls; conditions: 10 µM; 24 h; SM minimal medium; subpopulation (auxotrophy): HM
How it was run: as §1

[9] = system: Saccharomyces cerevisiae BY4741 SeMeCo community; assay: z-score of subpopulation abundance vs DMSO median, subpopulation auxotrophic for UM; higher = larger share of this subpopulation than in DMSO controls; conditions: 10 µM; 24 h; SM minimal medium; subpopulation (auxotrophy): UM
How it was run: as §1

[10] = system: Saccharomyces cerevisiae BY4741 SeMeCo community; assay: z-score of subpopulation abundance vs DMSO median, subpopulation auxotrophic for HL; higher = larger share of this subpopulation than in DMSO controls; conditions: 10 µM; 24 h; SM minimal medium; subpopulation (auxotrophy): HL
How it was run: as §1

[11] = system: Saccharomyces cerevisiae BY4741 SeMeCo community; assay: z-score of subpopulation abundance vs DMSO median, subpopulation auxotrophic for HLU; higher = larger share of this subpopulation than in DMSO controls; conditions: 10 µM; 24 h; SM minimal medium; subpopulation (auxotrophy): HLU
How it was run: as §1

[12] = system: Saccharomyces cerevisiae BY4741 SeMeCo community; assay: z-score of subpopulation abundance vs DMSO median, subpopulation auxotrophic for HLM; higher = larger share of this subpopulation than in DMSO controls; conditions: 10 µM; 24 h; SM minimal medium; subpopulation (auxotrophy): HLM
How it was run: as §1

[13] = system: Saccharomyces cerevisiae BY4741 SeMeCo community; assay: z-score of subpopulation abundance vs DMSO median, subpopulation auxotrophic for HUM; higher = larger share of this subpopulation than in DMSO controls; conditions: 10 µM; 24 h; SM minimal medium; subpopulation (auxotrophy): HUM
How it was run: as §1

[14] = system: Saccharomyces cerevisiae BY4741 SeMeCo community; assay: z-score of subpopulation abundance vs DMSO median, subpopulation auxotrophic for HLUM; higher = larger share of this subpopulation than in DMSO controls; conditions: 10 µM; 24 h; SM minimal medium; subpopulation (auxotrophy): HLUM
How it was run: as §1

[15] = system: Saccharomyces cerevisiae BY4741 SeMeCo community; assay: z-score of subpopulation abundance vs DMSO median, subpopulation auxotrophic for LUM; higher = larger share of this subpopulation than in DMSO controls; conditions: 10 µM; 24 h; SM minimal medium; subpopulation (auxotrophy): LUM
How it was run: as §1

[16] = system: Saccharomyces cerevisiae BY4741 SeMeCo community; assay: z-score of subpopulation abundance vs DMSO median, subpopulation auxotrophic for HU; higher = larger share of this subpopulation than in DMSO controls; conditions: 10 µM; 24 h; SM minimal medium; subpopulation (auxotrophy): HU
How it was run: as §1

Row | SMILES | z-score of prototroph abundance [1] | z-score of subpopulation abundance [2] | z-score of subpopulation abundance [3] | z-score of subpopulation abundance [4] | z-score of subpopulation abundance [5] | z-score of subpopulation abundance [6] | z-score of subpopulation abundance [7] | z-score of subpopulation abundance [8] | z-score of subpopulation abundance [9] | z-score of subpopulation abundance [10] | z-score of subpopulation abundance [11] | z-score of subpopulation abundance [12] | z-score of subpopulation abundance [13] | z-score of subpopulation abundance [14] | z-score of subpopulation abundance [15] | z-score of subpopulation abundance [16]
1 | Cc1c(C)c2c(c(C)c1O)CCC(C)(CCCC(C)CCCC(C)CCCC(C)C)O2 (centres undefined) [Vitamin E] | 0.82 | -0.6 | -0.8 | 0.13 | -0.89 | -0.31 | -0.64 | -1.28 | -0.04 | -1.01 | -1.19 | -1.72 | -0.31 | -1.29 |  | 
2 | C[C@]1(Cn2ccnn2)[C@H](C(=O)O)N2C(=O)C[C@H]2S1(=O)=O [Tazobactam] | -0.17 | -0.32 | -0.56 | 0.75 | -1.1 | 0.66 | -0.39 | -0.74 | 0.66 |  | 0.12 | -0.56 | -0.01 | 0.69 | 0.22 | 
3 | O=c1ccn(C2CC(O)C(CO)O2)c(=O)[nH]1 (centres undefined) [2-deoxyuridine] | 0.08 | 0.17 | 1.75 |  | 0.07 | 0.31 | 0.89 | 0.04 | -0.82 |  | 0.49 | 0.54 | -0.27 | 0.04 | 0.23 | -1.08
4 | O=C1Nc2ccccc2C1=O [Isatin] |  | -0.49 | -0.04 | 0.43 | 0.05 | 0.53 | -0.62 | -0.24 | 0.51 |  | 0.06 | -1.17 | 0.2 | -0.52 |  | 
5 | CCN(Cc1ccncc1)C(=O)C(CO)c1ccccc1 (centres undefined) [Tropicamide] |  | -0.16 | 0.34 | 0.43 | -0.6 | 0.14 | 0.83 | -0.12 | 0.23 | 0.16 | 0.42 | -0.45 | 0.16 | 0.01 | 0 | 
6 | Cc1nc(Nc2ccc(F)cc2)nc(N2CCc3ccccc3C2C)c1C (centres undefined) [Revaprazan Hydrochloride] | -0.48 | -0.84 | 0.02 | 0.73 | 1 | 0.2 | 0.05 | -0.33 | 1.11 | 0.35 | -0.07 | -0.32 | 0.45 |  | 0.27 | 0.79
7 | Cc1ccc(S(=O)(=O)NC(=O)NN2CC3CCCC3C2)cc1 (centres undefined) [Gliclazide] | 0.12 | 0.04 | -0.2 | -0.1 |  | -0.08 | -0.15 | 0.02 | 0.59 |  | -0.52 | -0.16 | -0.04 | -0.17 |  | -0.25
8 | CNC1CCCN(c2c(F)cc3c(=O)c(C(=O)O)cn(C4CC4)c3c2OC)C1 (centres undefined) [Balofloxacin] | -0.14 | 0.44 | -0.33 | 0.18 | -0.4 | -0.04 | -0.13 |  |  | -0.7 | -0.57 | -0.9 | 0.67 |  | 0.17 | 0.32
